Compound activity as filed in PubChem BioAssay.
Only some compounds are listed: those with a hit (about 9.5% of all), similar ones and a draw of the others.
HPGD block – inhibitors of human 15-hydroxyprostaglandin dehydrogenase (HPGD); AID 894; purified HPGD, NADH fluorescence kinetic, PGE2 substrate; Potency, µM, for inactives: at the top dose activity change, negative = inhibition, most hits filed as inhibitors; P15428; actives 4.3% (n = 150,000); active = well fitted inhibition curve with a large enough effect, not every such curve was filed as active; inconclusive = small, poorly fitted or top-dose-only effect, or another doubt; inactive = no such curve, though single readings can be large or run the other way
Target sequence (P15428 whole entry, looked up): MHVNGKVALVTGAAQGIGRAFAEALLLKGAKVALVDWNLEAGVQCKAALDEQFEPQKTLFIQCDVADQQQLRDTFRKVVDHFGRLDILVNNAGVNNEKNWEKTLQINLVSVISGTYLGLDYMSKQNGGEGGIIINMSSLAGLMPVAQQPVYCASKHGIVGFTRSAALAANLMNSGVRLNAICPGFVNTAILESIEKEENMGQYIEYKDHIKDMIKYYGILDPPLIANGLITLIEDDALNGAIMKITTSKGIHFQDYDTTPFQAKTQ
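20 nM HPGD preincubated 15 min at room temperature with compound in 50 mM Tris-HCl pH 8, 0.01% Tween 20. Started with 1 mM NAD+ and 30 uM prostaglandin E2; NADH fluorescence (360/450 nm) read 5 times over 30-s intervals, last minus first.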
Tau ThT inhib – blocks human tau fibril formation measured by thioflavin T. P10636. recombinant tau K18 P301L, heparin-induced fibrillization, ThT fluorescence. Potency, µM (doses to about 57.4 µM), for the others: top-dose activity, negative = inhibition, usual class: inhibitors. actives 2.1% (n = 270,000); also: nearly all actives have a fitted effect of over 55% in size
Target sequence (P10636 561-689 P618L limits assumed): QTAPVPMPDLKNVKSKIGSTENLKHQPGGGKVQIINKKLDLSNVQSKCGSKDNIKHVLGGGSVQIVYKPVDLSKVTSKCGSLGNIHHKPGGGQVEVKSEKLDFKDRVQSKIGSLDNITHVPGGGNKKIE
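Recombinant human tau K18 fragment […] carrying P301L, 15 uM unlabeled plus 0.24 uM Alexa 594-labeled, was fibrillized with 20 uM heparin in 100 mM sodium acetate pH 7 for 6 hr at 37 C; 30 uM ThT fluorescence read after 1 hr.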
ALDH1A1 block – inhibitors of human aldehyde dehydrogenase 1A1 | Purified ALDH1A1, NADH fluorescence, propionaldehyde substrate | Potency, µM (top dose mostly 75.3 µM), without a hit: top-dose activity, negative = inhibition, hits mostly inhibitors | P00352 | actives 7.3% (n = 220,000) | AID 1030; active = well fitted inhibition curve with a large enough effect, not every such curve was filed as active; inconclusive = small, poorly fitted or top-dose-only effect, or another doubt; inactive = no such curve, though single readings can be large or run the other way;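 also: plate controls were no enzyme wells and a reference inhibitor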
Tau fluor cs – counter-screen for tau fibril formation inhibitors | actives 0.93% (n = 280,000) | AID 1463 | Potency, µM (titrated, usually from 57.7 µM), for inactives: at the highest dose activity change, negative = decrease | tau K18 P301L Alexa594 fluorescence, heparin fibrillization; also: nearly all actives have a fitted effect of over 55% in size
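Human tau K18 P301L (15 uM unlabeled, 0.24 uM Alexa 594-labeled) in 100 mM sodium acetate pH 7 with 20 uM heparin, 6 hr at 37 C. ThT 30 uM added, 1 hr ambient; Alexa 594 FP and total fluorescence read at 555/632 nm.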
NPSR antag – neuropeptide S receptor (human) antagonism, cAMP. Potency, µM (doses to about 38.3 µM), for inactives: at the highest dose activity change, negative = inhibition, hits mostly inhibitors. CHO-NPSR cells, cAMP TR-FRET, antagonist mode. actives 1% (n = 220,000). Q6W5P4. AID 1461; also: nearly all actives have a fitted effect of over 50% in size
Tau FP inhib – blocks human tau fibril formation measured by polarization; P10636; K18 P301L tau heparin fibrillization, Alexa594 FP, 6 h; Potency, µM (highest dose often 57.7 µM), for inactives: at the highest dose activity, negative = inhibition, hits mostly inhibitors; actives 0.39% (n = 280,000); AID 1468; also: nearly all actives have a fitted effect of over 55% in size
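FP of Alexa 594-tau after heparin (20 uM) induction. Substrate: human K18 P301L, 15 uM unlabeled, 0.24 uM labeled. Buffer 100 mM sodium acetate pH 7. 6 hr, 37 C.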
An asterisk follows results filed as active; u = inconclusive; x = not tested or not shown; ! = repeats disagree; [ ] = remark or other dose. Unless noted, calls follow the shape of the dose curve; as a rule, active = well fitted curve in the direction sought with a large enough effect; inconclusive = small, poorly fitted or top-dose-only effect, or another doubt; inactive = no such curve, though single readings can be large; an effect the other way counts as inactive or inconclusive. Unless noted, % is scaled to controls: 0 for no effect and ±100 for the full control effect; potency is read from the fitted curve at half-maximal effect.

SMILES	HPGD block	Tau ThT inhib	ALDH1A1 block	Tau fluor cs	NPSR antag	Tau FP inhib
Oc1cccc(NC(=S)N=Nc2c(O)[nH]c3ccc(Br)cc23)c1	x	6.3µM*	x	11µM*[quencher]	-38%	-2%
Cc1cc2oc(=O)cc(CN3CCCc4ccccc43)c2cc1C	-18%	-8%	25µM*	-9%	u	-8%
CCOC(=O)C1C(=O)C=C(c2ccc([N+](=O)[O-])cc2)CC1c1ccccc1 (centres undefined)	u	u	u	u	-19%[46.1 µM]	15%
Cc1c(C#N)c(N=CN(C)C)c(C(=O)c2ccc(Br)cc2)n1-c1ccccc1	-8%	-15%	22µM*	-9%	-22%[46.1 µM]	-1%
CCN(CC)CC(=O)NN=C(c1ccccc1)c1ccccc1	-5%	-2%	u	-5%	u	-4%
O=C(O)/C=C\c1c2ccc(=O)c(O)c-2oc2c(O)c(O)ccc12	2.8µM*	x	3%[13.5 µM]	x	x	x
COc1ccccc1-c1nc(NCCN2CCOCC2)c2ccccc2n1	x	x	-16%	x	x	x
O=C(Cn1cnc2sc(-c3ccccc3)cc2c1=O)NCc1ccco1	16µM*	-14%	u	-3%	-7%[46.1 µM]	-1%
CCOC(=O)c1c(/N=C/c2cccc([N+](=O)[O-])c2O)sc2c1CCC2	x	16µM*	u	-27%	16%	-7%
Cc1cccc(N(CC(=O)O)CC(=O)O)c1	3%	-8%	6%	6%	29%	6%
Cc1cc(=O)oc2cc(OCc3ccc(C(=O)OCC(=O)Nc4ccc(N(C)C)cc4)cc3)ccc12	x	u	u	-20%	-2%	5%
Cc1ccc(-c2nn(-c3ccccc3)cc2C(=O)O)o1	x	u	u	-4%	-8%	-1%
O=C(N1CCCCC1)N1CCN(C(=O)N(c2ccccc2)c2ccccc2)CC1	-1%	-8%	11µM*	0%	-7%[46.1 µM]	0%
Cc1nc(SC2CCOC2=O)c2c(C)c(C)sc2n1 (centres undefined)	-6%	-7%	22µM*	-3%	26%[46.1 µM]	4%
COc1ccccc1/C=C/C=N/n1c(-c2ccc(Cl)cc2)n[nH]c1=S	x	-17%	11µM*	-29%	22%	-3%
OC(CN1c2ccccc2Sc2ccccc21)Cn1nnc2ccccc21 (centres undefined)	-23%	-18%	u	u	-19%[46.1 µM]	10%
C#CCn1cc[n+](CC(=O)N(C)C)c1	-5%	-4%	11%	-3%	5%[46.1 µM]	2%
O=S(=O)(Nc1ccc(Cl)cc1)c1ccc(N2CCOCC2)c(NC(=S)NCCN2CCOCC2)c1	x	u	8.9µM*	-10%	-10%	-12%
CC(Sc1nncs1)C(=O)NCC(=O)Nc1ccc(F)c(F)c1F (centres undefined)	x	-3%	17%	2%	9%	3%
CCOc1ccc2nc(Cl)c(C3CC(c4ccc(OC)cc4)=NN3S(C)(=O)=O)cc2c1 (centres undefined)	x	-8%	x	u	x	35µM*
O=C(Nc1ccc(F)c(Cl)c1)C1Cc2ccccc2CN1S(=O)(=O)c1ccc(F)cc1 (centres undefined)	x	9%	x	u	x	u
Cc1noc(C)c1C(=O)N1CCC[C@@]2(CCN(Cc3ccc(C#N)cc3)C2)C1	-5%	x	4%	x	x	x
Cc1ccccc1N=Nc1c(C)[nH]n(-c2ccccc2)c1=O	x	-17%	4%	-17%	5%	2%
Cc1ccn2c(Nc3ccc4c(c3)OCCO4)c(-c3ccc(Cl)s3)nc2c1	x	u	x	7.1µM*[quencher]	x	u
CCCN(CCC)S(=O)(=O)c1ccc(C(=O)NCc2n[nH]c(=S)n2-c2ccc(Cl)c(Cl)c2)cc1	x	-16%	-10%	u	-31%	5%
SMILES	HPGD block	Tau ThT inhib	ALDH1A1 block	Tau fluor cs	NPSR antag	Tau FP inhib
CCOc1ccccc1CNC(=O)c1ccc(CS(=O)Cc2cccc(Cl)c2)o1 (centres undefined)	x	-16%	x	-4%	x	14%
O=C(c1csnn1)N1CCC2(CCN(Cc3cc(C(F)(F)F)cc(C(F)(F)F)c3)CC2)CC1	-15%	x	-2%	x	x	x
COC(=O)C1=C(C)N=C2SC(C#N)=C(N)N2C1c1cccc(OC)c1 (centres undefined)	-10%	u	13µM*	-24%	-24%[46.1 µM]	13%
O=C(NCc1ccc(Cl)cc1)c1ccc(Br)o1	35µM*	u	13µM*!	-27%[81.3 µM]	12%[46.1 µM]	-7%[81.3 µM]
CCOc1ccccc1N=CC1=C(O)CC(c2ccccc2)CC1=O (centres undefined)	x	-5%	u	0%	-52%	-2%
COC(=O)c1cc2occc2n1Cc1c(F)cccc1Cl	-28%	u	13µM*	-21%	-14%[46.1 µM]	u
C[C@H](NC(=O)c1nc[nH]c1C(=O)N[C@@H](Cc1ccccc1)C(=O)OCc1ccccc1)c1ccccc1	x	0%	5µM*	-28%	59%	u
C/C(=C\C=C(C#N)C#N)c1cc(C#N)c(N)o1	x	13µM*	u	-15%	-24%	-10%
CCN1CCN(c2cc(C)c3cc(NC(=O)c4ccc(OC)c(OC)c4)ccc3n2)CC1	-28%	u	u	u	-9%[46.1 µM]	7%
C=CCn1c(CC#N)nnc1N1CCOCC1	-4%	-11%	8.9µM*	3%	-6%[46.1 µM]	3%
CCOC(=O)N1CCN(c2cc(NCCC(=O)O)c3c4c(onc24)-c2ccccc2C3=O)CC1	-26%	11µM*	14µM*	u	10µM*	32µM*
CCN1CCN(Cc2nc3c(c(=O)n(C)c(=O)n3C)n2CCc2ccccc2)CC1	0%	-9%	2%	-7%	15%	-6%
CCOC(=O)c1nnn(-c2ccc(OC)cc2)c1N	-6%	-5%	12%	-2%	3%[46.1 µM]	-2%
CC1(OC(=O)C2CCCC2)C(=O)C=C2C=C(c3ccsc3)N(CCCCO)C=C2C1=O (centres undefined)	-7%	u	-3%[13.5 µM]	-26%[11.6 µM]	1%	-9%[11.6 µM]
O=C(Nc1ccccc1)N1CCN(c2ccccn2)CC1	-23%	-16%	u	-13%	0%[46.1 µM]	-8%
O=C(c1cccc(-c2nnc(-c3ccccc3)o2)c1)N1CCCCCC1	8.9µM*	-19%	u	-14%	-30%[46.1 µM]	3%
CC(C)C(=O)Nc1ncc(Cc2ccc(Cl)cc2)s1	x	-8%	-6%	-7%	42%	-15%[2.34 µM]
O=C(COc1ccc(Cl)cc1Cl)Nc1ccc2nc3n(c(=O)c2c1)CCCC3	10µM*	u	u	-24%	-24%[46.1 µM]	-1%
C/C(Cn1nc([N+](=O)[O-])cc1C)=N\NC(=O)COc1ccccc1[N+](=O)[O-]	-8%	-10%	14µM*	-11%	-35%	-3%
O=S(=O)(c1ccccc1)c1nc(-c2ccco2)oc1NCCCN1CCOCC1	-24%	-9%	8.9µM*	-6%	28%[46.1 µM]	3%
